Compound activity: PubChem, National Center for Advancing Translational Sciences (NCATS)
This is a sample that favours compounds with a hit; in the whole collection about 15% have one here.
DT40 TDP1 no CPT: qHTS for Inhibitors of human tyrosyl-DNA phosphodiesterase 1 (TDP1): qHTS in cells in absence of CPT. AID 686978, 2013. DT40 Tdp1-/- hTDP1 cells, no CPT, ATP luminescence, 48 h. hit rate 15% among 420,000. Potency, µM (doses to about 46.2 µM), inactives show at the highest dose activity change, negative = growth inhibition, hits mostly inhibitors; also: nearly all actives have a fitted effect of over 55% in size
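Stably hTDP1-transfected Tdp1-null chicken DT40 cells were treated with library compounds minus camptothecin and grown for at least 48 hr at 37 °C, after which cellular ATP was quantified by luminescence.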
RORgamma inh: blocks mouse ROR gamma transcriptional activity | P51450 | Drosophila S2 Gal4-RORgamma UAS-luciferase reporter, 20 h | Potency, µM (doses to about 53.6 µM), for inactives: at the top dose activity change, negative = inhibition, hits mostly inhibitors | hit rate 5.4% among 310,000 | AID 2551; also: nearly all actives have a fitted effect of over 60% in size
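Drosophila Schneider cells stably carrying a metallothionein-driven Gal4 DBD–ROR gamma fusion and a UAS-Photinus luciferase reporter were exposed to compound for 1 hr, then induced with copper sulfate (700 uM final) for 20 hr at ambient temperature before luminescence reading.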
ALOX12 inh: inhibitors of human 12S-lipoxygenase ALOX12. P18054. purified 12hLO, xylenol orange hydroperoxide absorbance. Potency, µM (doses to about 108 µM), without a hit: top-dose activity change, negative = inhibition, hits mostly inhibitors. hit rate 1.1% among 580,000. AID 1671190
Target sequence (P18054 whole entry, looked up): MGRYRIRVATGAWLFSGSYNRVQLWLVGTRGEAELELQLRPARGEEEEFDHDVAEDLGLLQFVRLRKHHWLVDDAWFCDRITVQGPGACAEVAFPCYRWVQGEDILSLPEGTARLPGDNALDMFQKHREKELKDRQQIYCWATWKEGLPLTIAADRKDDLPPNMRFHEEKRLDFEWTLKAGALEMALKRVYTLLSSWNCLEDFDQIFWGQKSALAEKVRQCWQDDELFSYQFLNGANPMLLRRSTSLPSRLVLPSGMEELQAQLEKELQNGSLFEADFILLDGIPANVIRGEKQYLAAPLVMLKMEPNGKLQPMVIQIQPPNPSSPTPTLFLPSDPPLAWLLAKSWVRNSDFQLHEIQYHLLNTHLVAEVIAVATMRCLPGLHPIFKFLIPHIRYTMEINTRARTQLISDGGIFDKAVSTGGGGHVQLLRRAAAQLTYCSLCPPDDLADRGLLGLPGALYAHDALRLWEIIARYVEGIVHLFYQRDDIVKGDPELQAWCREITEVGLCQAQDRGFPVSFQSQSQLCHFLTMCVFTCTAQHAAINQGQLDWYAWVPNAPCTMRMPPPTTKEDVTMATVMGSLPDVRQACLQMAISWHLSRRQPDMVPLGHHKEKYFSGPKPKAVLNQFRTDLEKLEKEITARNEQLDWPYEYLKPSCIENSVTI
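Hydroperoxide product was detected by ferrous iron/xylenol orange as the 573 to 405 nm absorbance ratio. Arachidonic acid at 40 uM (final) was turned over for 30 min at room temperature by 150 nM human 12hLO, pH 7.0 Hepes buffer, after 15 min compound preincubation.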
VP16 counter: counter-screen for ROR gamma inhibitors: Gal4-VP16 reporter; hit rate 3.5% among 310,000; AID 2546; Drosophila S2 Gal4-VP16 UAS-luciferase, luminescence, 20 h; Potency, µM (series often up to 53.6 µM), for the others: at the top dose activity, negative = inhibition, actives largely listed as inhibitors;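 also: Gal4-VP16 expression switched on by copper sulfate through the metallothionein promoter; nearly all actives have a fitted effect of over 50% in size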
ELG1 DNA repair: inhibitors of ELG1-dependent DNA repair in HEK293T cells; HEK293T ELG1-luciferase reporter, luminescence, 16 h; DNA damage induced by 5-fluorouridine; Potency, µM (titrated, usually from 46.1 µM), without a hit: top-dose activity change, negative = inhibition, hits mostly inhibitors; hit rate 2.3% among 330,000; AID 504467; also: nearly all actives have a fitted effect of over 55% in size
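Step one: seed 2,000 cells per well. Step two: pin-transfer compound or DMSO alongside 5-fluorouridine. Step three: incubate 16 hr, 37 °C, 5% CO2. Step four: add ONE-Glo, wait 30 min, read luminescence.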
TDP1 cell CPT: growth inhibition of DT40 Tdp1-/-;hTDP1 cells with camptothecin (screen for TDP1 inhibitors) | hit rate 12% among 420,000 | Potency, µM (titrated, usually from 46.2 µM), for the others: at the highest dose activity change, negative = growth inhibition, usual class: inhibitors | chicken DT40 Tdp1-/-;hTDP1 cells + 20 nM CPT, ATP luminescence, 48 h; also: nearly all actives have a fitted effect of over 55% in size
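Cell growth measured by CellTiter-Glo luminescence after a minimum 48 h, 37 C compound exposure with 20 nM CPT in Tdp1-knockout DT40 cells stably expressing hTDP1, seeded 400/well; qHTS titration format.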
An asterisk follows results filed as active; ? = inconclusive; . = no result shown; [ ] = remark or other dose. Calls follow the shape of the dose curve; as a rule, active = well fitted curve in the direction sought with a large enough effect; inconclusive = small, poorly fitted or top-dose-only effect, or another doubt; inactive = no such curve, though single readings can be large; an effect the other way counts as inactive or inconclusive. % is scaled to controls: 0 for no effect and ±100 for the full control effect; potency is read from the fitted curve at half-maximal effect.

SMILES	DT40 TDP1 no CPT	RORgamma inh	ALOX12 inh	VP16 counter	ELG1 DNA repair	TDP1 cell CPT
CCOc1ccc(C(=O)NCCc2sc(-c3cccc(F)c3)nc2C)cc1OCC	?	.	-29.2%	.	.	18.4µM*
Cc1occc1C(=O)N/N=C/c1sc(N2CCOCC2)nc1-c1ccccc1	1.3%	12.6µM*	-0.7%	?	?	10.8%
COc1cccc(-c2cnc(C(O)c3ccc(SC)cc3)[nH]2)c1 (configuration not stated)	16.4µM*	.	-11.7%	.	.	?
CCOc1ccccc1NC(=S)NC(=O)CCCOc1ccc(Cl)cc1Cl	?	5.01µM*	?	22.4µM*	-12.3%	-21.1%
Cc1ccc(OCCOc2ccc(Cl)cc2/C=C(/C#N)c2ccccc2)cc1	.	.	-10.9%	.	.	.
CCN1CCN(c2ccc(S(=O)(=O)N3CCCCC3)cc2NC(=O)c2ccc(F)cc2)CC1	20.6µM*	-6.2%	?	2.4%	2.4%	?
O=C(Cn1nnc(-c2ccccc2)n1)N1CCCC(c2nc3ccccc3s2)C1 (configuration not stated)	.	.	16.9%	.	.	.
Cn1c(=O)c2c(ncn2CC(=O)Nc2ccccc2C(=O)NC2CCCCC2)n(C)c1=O	.	.	-9.3%	.	.	.
CCCn1c(Nc2ccccc2C)nc2ccccc21	-14.8%	?	-3.8%	?	15.0%	-8.7%
O=C(c1cccc(S(=O)(=O)N2CCCc3ccccc32)c1)N1CCN(c2ccccc2)CC1	20.6µM*	.	-22.7%	.	?	?
Cc1nc2c3c(ncn2n1)OC1=C(C(=O)CCC1)C3c1ccco1 (configuration not stated)	.	.	1.1%	.	.	.
COc1ccc(-c2cc(-c3ccccc3O)[nH]n2)cc1	?	6.31µM*	141.8%	15.8µM*	?	-14.2%
O=C1NCCOCCCN(C(=O)c2ccsc2)[C@H]2CCCC[C@@H]12	.	.	66.3%	.	.	.
Cc1ccc(CNC(=S)NNC(=O)C(C)(C)O)cc1	.	.	9.1%	.	.	.
COCCCNc1nc2nonc2nc1NCCSC	1.4%	-6.0%	-11.4%	-9.5%	23.1µM*	8.3%
O=C(O)c1cccc(C2CCCN(C(=O)Cc3cc(F)c(F)c(F)c3)C2)c1 (configuration not stated)	.	.	-4.5%	.	.	.
CCOc1ccc(C(=O)N[C@@H]2CN(c3ncccn3)C[C@H]2CO)cc1	.	.	31.1%	.	.	.
O=C(Nc1ccc(-c2csc(-c3ccccc3)n2)cc1)c1ccccc1Cl	?	-9.5%	5.1%	-17.7%	5.4%	20.6µM*
CC(=O)c1ccc(N2CCN(c3ncnc4onc(-c5ccc(Cl)cc5)c34)CC2)cc1	16.4µM*	.	-22.6%	.	.	23.1µM*
COCC(=O)Nc1cccc(NC(=O)CC2CCCC2)c1	.	.	3.3%	.	.	.
Cc1oc(-c2nc(C#N)c(N3CCN(C)CC3)o2)cc1S(=O)(=O)N(C)c1ccccc1	.	.	-6.9%	.	.	.
Cc1ccc(C2=NC3(CCCCC3)N=C2SCC(=O)Nc2ccc3c(c2)OCCO3)cc1	?	?	379.7%	-4.1%	?	20.6µM*
C(=C\c1ccnc2ccccc12)/c1cc2c3c(c1)CCCN3CCC2	2µM*	.	.	.	.	2.24µM*
CN1CCN(C(=O)[C@@H]2CCC[C@@H](NCc3cccc(Cl)c3)CN(C)C(=O)C2)CC1	.	.	13.6%[176 µM]	.	.	.
Cc1cc(C)cc(NC(=O)c2cccc(N3CCCS3(=O)=O)c2)c1	?	.	-23.5%	.	.	14.6µM*
SMILES	DT40 TDP1 no CPT	RORgamma inh	ALOX12 inh	VP16 counter	ELG1 DNA repair	TDP1 cell CPT
COc1ccc2c(Cn3cnc4cc([N+](=O)[O-])ccc4c3=O)cc(=O)oc2c1	6.51µM*	16.9%	.	-2.1%	?	5.17µM*
CCN1CCN(C(c2cccs2)C(C)NC(=S)Nc2cccc(C)c2C)CC1 (configuration not stated)	?	11.2µM*	0.0%	-3.2%	1.1%	?
Cc1cc(/C=N/n2cnnc2)c(C)n1-c1ccc(OCc2ccccc2F)cc1	13µM*	-35.7%	-46.6%	?	-2.1%	20.6µM*
Cc1cnc(NC(=O)c2csc3ccccc23)s1	.	.	22.6%	.	.	.
CCOC(=O)Cn1c(S(=O)(=O)Cc2cccc(F)c2)nc(-c2ccccc2)c1-c1ccccc1	10.3µM*	4.4%	22.2%	3.0%	2.8%	8.2µM*
Cc1cc(C)c2c(=O)cc(C(=O)N3CCN(c4cccc(Cl)c4)CC3)oc2c1	.	.	7.3%	.	.	.
O=C(NC1CCCC1)N1CCc2nnc(C3CC3)n2CC1	.	.	21.5%	.	.	.
Cc1nn(C)cc1NC(=O)c1c(Br)cnn1C	.	.	-13.4%	.	.	.
CCOc1ccc(-n2c(SC(C)C)nc3c(c2=O)SCC3)cc1	16.4µM*	?	0.0%	?	?	?
COc1ccc(CCNc2nc(SCc3ccc(F)cc3)nc3ccccc23)cc1OC	7.31µM*	.	-18.9%	.	.	7.31µM*
O=C(CSc1nnc(-c2ccco2)o1)c1ccccc1Cl	18.0%	3.98µM*	-3.5%	?	?	-13.3%
CN(C)CCCN(C(=O)c1ccc(C(=O)c2ccccc2)cc1)c1nc2cc3c(cc2s1)OCO3	23.1µM*	?	-29.1%	-15.1%	-1.0%	16.4µM*
Cn1c(CNc2cccc(Br)c2)c(C#N)c2ccccc21	.	.	-8.7%	.	.	.
CN(C)CCCN(C(=O)c1cc2cc([N+](=O)[O-])ccc2s1)c1nc2cc3c(cc2s1)OCCO3	2.31µM*	.	-3.2%	.	?	1.3µM*
CN(C)c1nc(-c2ccccc2)nc2c1CCN(C(=O)c1ccncc1)C2	.	.	14.5%	.	.	.
CC1CC(C)CN(C(=O)c2ccc3c(c2NCCO)C(=O)c2ccccc2C3=O)C1 (configuration not stated)	23.1µM*	-29.5%	0.0%	?	?	29.1µM*
CC(C)(C)c1ccc(OCc2ccc(C(=O)N/N=C/c3ccc(O)c(O)c3)cc2)cc1	1.46µM*	?	?	15.8µM*	-6.0%	1.3µM*
Cn1c(-c2cccc(OCc3ccccc3)c2)nc2c1c(=O)[nH]c(=O)n2Cc1ccccc1	16.4µM*	14.5%	32.7%	-0.6%	?	20.6µM*
